Results on 90 compounds are retold here after PubChem BioAssay AID372 (MTDP, 2006).

Among all 100,000 compounds or so, about 770 (0.77%) were called active. Cut-off read from the data, not from the text of the source: active = inhibition above about 50%; inactive = the rest. Shown is part of a subset that was picked to be rich in actives.

This assay concerns the target Gag-Pol polyprotein (Human immunodeficiency virus type 1 group M subtype B (isolate HXB2)) (UniProt P04585). As to the kind of experiment: RNase H inhibition, HIV 1 Gag Pol polyprotein, FRET biochemical assay, screening (AID 372). Particulars: HIV-1 RT RNase H, FRET RNA/DNA substrate fluorescence; at 10 µM; hits give high values.
The term inhibition denotes the relative decrease from the control value, in per cent. As to `CCCCCOC(=O)C1=C(C)NC(=O)NC1c1ccc(Br)cc1` (stereo not given), the inhibition is 20% (inactive). As for `Oc1ccccc1C(=S)N1CCOCC1`, the figure is 24% (inactive).

In the case of `CS(=O)(=O)N/N=C/c1ccc2c(c1)OCO2`, the inhibition was 0% (inactive). With `COc1ccc(OC)c(N(CC(=O)N/N=C/c2cc(Br)ccc2OC)S(=O)(=O)c2ccccc2)c1`, the inhibition was 2% (inactive).

For `Cc1ccc(C)n1-c1ccc(Cl)c(C(=O)O)c1`, the inhibition was 53% (active). As for `N#Cc1c(-c2ccccc2)cc(-c2ccco2)c(C#N)c1N`, the figure is 18% (inactive). As for `COc1ccc(OC)c(N(CC(=O)NCC(C)C)S(C)(=O)=O)c1`, the figure is 0% (inactive); as for `O=C(NC(=S)Nc1ccc(S(=O)(=O)Nc2nccs2)cc1)c1sc2ccccc2c1Cl`, 70% (active); as for `O=C(NC(=S)Nc1ccc2oc(-c3ccc(Cl)cc3Cl)nc2c1)c1ccc(F)cc1`, 17% (inactive). In the case of `O=C(NC(=S)Nc1ccc(Cl)cn1)c1cccc(F)c1`, the inhibition is 13% (inactive). Under `Cc1cccc(OCC(=O)Nc2ccc3oc(-c4cccc(I)c4)nc3c2)c1` stands 22% (inactive); under `CCCOc1cccc(/C=C2\N=C(c3ccc(F)cc3)OC2=O)c1`, 11% (inactive); under `O=C(COc1ccccc1[N+](=O)[O-])Nc1ccc2oc(-c3cccc4ccccc34)nc2c1`, 13% (inactive).

With `O=C(N/N=C/c1ccc2ccccc2c1)c1ccccc1O`, the inhibition was 14% (inactive). Under `O=C1C(N2CCOCC2)=C/C(=N\S(=O)(=O)c2ccc(Cl)cc2)c2ccccc21` stands 61% (active); under `O=C(Nc1ccc2oc(-c3ccc(F)cc3)nc2c1)c1ccc(Cl)c([N+](=O)[O-])c1`, 11% (inactive). As for `O=S(=O)(N=Nc1c(O)[nH]c2ccc(Br)cc12)c1cccc2ccccc12`, the figure is 9% (inactive); as for `CC(=O)Nc1ccc2oc(-c3ccc(Cl)cc3)nc2c1`, 9% (inactive). As for `O=C1C(=Cc2ccc(I)o2)C(=O)c2ccccc21`, the figure is 9% (inactive). `O=C(NCCOc1cccc2ccccc12)Nc1cccc2ccccc12`: the inhibition was 51% (active). For the compound `Cc1cc([N+](=O)[O-])ccc1-c1ccc(/C=C2/C(=O)NC(=O)N(Cc3ccco3)C2=O)o1`, the inhibition was 25% (inactive). Under `N#C/C(=C\c1ccccc1[N+](=O)[O-])c1nc(-c2cc3cc([N+](=O)[O-])ccc3oc2=O)cs1` stands 52% (active); under `O=C1/C(=C\c2ccc(-c3ccccc3[N+](=O)[O-])o2)SC(=S)N1C1CCS(=O)(=O)C1` (stereo not given), 23% (inactive); under `O=C(O)c1cccc([N+](=O)[O-])c1C(=O)Nc1cccc(Cl)c1`, 7% (inactive). Under `Cc1ccc2oc(-c3ccc(C)c(NC(=O)c4cccc(Cl)c4Cl)c3)nc2c1` stands 54% (active); under `Cn1c(O)c(N=NC(=O)C2COc3cc4ccccc4cc3O2)c2ccccc21` (stereo not given), 50% (active). Turning to `C/C(=C\c1cccc2ccccc12)[N+](=O)[O-]`, the inhibition was 53% (active).

As to `O=C(COC(=O)c1ccccc1Cl)c1ccc(Cl)cc1Cl`, the inhibition was 43% (inactive).

For the compound `COc1ccc(C(=O)NC(=S)Nc2ccc(-c3nc4cc(Cl)ccc4o3)cc2)cc1[N+](=O)[O-]`, the inhibition was 53% (active). Turning to `O=C(/C=C/c1cccc([N+](=O)[O-])c1)Nc1ccc2oc(-c3ccccc3)nc2c1`, the inhibition was 31% (inactive). As for `Cc1ccc(C(=O)Nc2cc(-c3nc4ccccc4s3)ccc2Cl)cc1[N+](=O)[O-]`, the figure is 39% (inactive); as for `COc1ccc(OC)c(C2C(C(C)=O)=C(O)C(=O)N2CC2CCCO2)c1` (stereo not given), 0% (inactive).

Consider `COc1cccc(Nc2c([N+](=O)[O-])c(=O)n(-c3ccccc3)c3ccccc23)c1`, for which the inhibition is 15% (inactive). Under `O=C(O)c1ccc(C(=O)Nc2ccc(I)cc2)c(C(=O)O)c1` stands 9% (inactive); under `Nc1ccc(-c2nc3ccccc3[nH]2)c(N)c1`, 4% (inactive); under `CN(C)c1nc(-c2ccccc2)c2cc(Cl)ccc2n1`, 13% (inactive). As to `CCN(CC)C(=O)c1sc(NC(=O)c2cc(OC)cc(OC)c2)c(C(=O)OC)c1C`, the inhibition is 10% (inactive).

As to `Cc1cccc(/C=N/NC(=O)c2ccccc2)c1`, the inhibition was 0% (inactive).

For the compound `COc1ccc2c(c1)-c1c(ssc1=S)C(C)(C)N2C(=O)c1ccc(OC)c(OC)c1`, the inhibition was 4% (inactive).

`COc1ccc(/C=C2/SC(=O)N(CNc3ccccc3)C2=O)cc1`: the inhibition was 9% (inactive). As to `CCOC(=O)C1=C(C)NC2=C(C(=O)CC(c3ccc(OC)cc3)C2)C1c1ccc(O)cc1` (stereo not given), the inhibition was 11% (inactive). For the compound `Cc1cc(/C=N/NC(N)=S)c(C)n1-c1ccc(Cl)cc1`, the inhibition is 23% (inactive). Under `CNC(=O)C(=O)NCCN1CCN(S(=O)(=O)c2ccc([N+](=O)[O-])cc2)CC1` stands 0% (inactive).

In the case of `CCc1ccccc1NC(=O)c1ccc(CN2CCc3ccccc3C2)cc1`, the inhibition was 7% (inactive). Under `CCN(CC)C(=O)c1sc(NC(=O)C(C)(C)C)c(C(=O)OC)c1C` stands 43% (inactive). Under `COc1ccc(C(=O)CSc2nc3sc(C)c(C)c3c(=O)[nH]2)cc1C` stands 44% (inactive); under `CCOc1ccccc1NC(=O)c1c(NC(=O)c2ccco2)sc2c1CCC(C)C2` (stereo not given), 7% (inactive); under `O=C1CSC(c2ccc(Cl)c(Cl)c2)N1CCc1ccccc1` (stereo not given), 7% (inactive). Under `Cc1ccc(C(=O)Nc2ccc3nn(-c4ccc(F)cc4)nc3c2)cc1[N+](=O)[O-]` stands 40% (inactive). Consider `O=C1/C(=C/c2ccc(-c3ccc(Cl)cc3C(=O)O)o2)Sc2ccccc21`, for which the inhibition is 21% (inactive). For `O=C(CCSc1nc2ccccc2s1)Nc1ccccc1C(F)(F)F`, the inhibition is 13% (inactive). Under `O=C(NCCO)C(=O)Nc1ccc(Oc2ccccc2)cc1` stands 6% (inactive); under `COc1ccccc1/C=C\C=N\n1c(-c2ccc(Cl)cc2Cl)n[nH]c1=S`, 34% (inactive); under `Cc1sc2nc(SCC(N)=O)[nH]c(=O)c2c1C`, 0% (inactive). On to `Cc1cccc(/C=N/NC(=O)c2ccc(O)c(O)c2)c1`, for which the inhibition is 56% (active).

For the compound `CC1=C(C(=O)OC2CCCCCC2)C(c2ccccc2I)NC(=O)N1C` (stereo not given), the inhibition is 52% (active). `Clc1ccc(Nc2nc(Oc3ccccc3)nc(N3CCOCC3)n2)cc1`: the inhibition was 15% (inactive).

Turning to `CC1=C(C(=O)OCCc2ccccc2)C(c2ccc(Cl)c([N+](=O)[O-])c2)C2=C(CCCC2=O)N1` (stereo not given), the inhibition is 2% (inactive). Under `C=CCc1ccc(OCCOCCOc2ccc(C)cc2I)c(OC)c1` stands 13% (inactive); under `COc1cc(C=C2C(=O)NC(=O)NC2=O)ccc1OCc1c(C)no[n+]1[O-]`, 6% (inactive). As for `COc1ccc(C(=O)CSc2nnc(-c3ccccc3)n2-c2ccc(Cl)cc2)cc1`, the figure is 6% (inactive); as for `Cc1ccc(N=Cc2cc(Br)cc(Br)c2O)c(C)c1`, 4% (inactive).

Take `O=C(Cc1ccc(Cl)cc1)Nc1ccc2nn(-c3ccc(F)cc3)nc2c1`: the inhibition was 41% (inactive).

`CC(C)COc1ccc(C(=O)Nc2ccc(-c3nc4ncccc4o3)cc2)cc1`: the inhibition is 8% (inactive). On to `CN1C(=O)C(=C/C=C/c2ccco2)C(=O)N(C)C1=S`, for which the inhibition was 16% (inactive). Under `COc1ccccc1NC(=O)C(=O)NCc1ccc(C)cc1` stands 57% (active); under `COC(=O)c1c(NC(=O)c2ccccc2Br)sc(C)c1C`, 23% (inactive). For `NN1CCN(Cc2cccc3ccccc23)CC1`, the inhibition was 7% (inactive). As for `O=C(N/N=C/c1ccc(O)c(O)c1O)c1ccc(Cl)cc1Cl`, the figure is 61% (active); as for `Cc1ccc(-c2nc3cc(Cl)ccc3o2)cc1NC(=O)c1cccc([N+](=O)[O-])c1`, 57% (active); as for `COc1ccc(C(=O)NC(=S)Nc2ccc3oc(-c4ccc(Cl)cc4)nc3c2)cc1[N+](=O)[O-]`, 44% (inactive). As for `Oc1ccc(/C=N/Nc2nncc(-c3ccccc3)n2)c(O)c1`, the figure is 23% (inactive); as for `CCOc1ccc(/C=C2\SC(=S)N(Cc3ccccc3)C2=O)c(OCC)c1`, 12% (inactive). For `Cc1ccc(-c2nc3cc(Cl)cc(Cl)c3o2)cc1N`, the inhibition is 0% (inactive). Under `COc1cccc(C(=O)NNC(=O)C2CCCO2)c1` (stereo not given) stands 4% (inactive); under `CC1=NN(c2ccc(S(N)(=O)=O)cc2)C(=O)/C1=C\c1ccc(-c2ccc(Cl)c([N+](=O)[O-])c2)o1`, 80% (active). Under `Cc1ccc(-c2nc3cc(Cl)ccc3o2)cc1NC(=O)Cc1ccccc1` stands 55% (active). Under `CC1=NN(c2ccccc2)C(=O)/C1=C\c1ccc(-c2cc([N+](=O)[O-])ccc2O)o1` stands 30% (inactive).

Regarding `Nc1cccc(-c2cc(C(=O)O)c3ccccc3n2)c1`, the inhibition was 0% (inactive). As to `COc1ccc(-c2csc(/C(C#N)=C\Nc3cc(OC)c(Cl)cc3OC)n2)cc1`, the inhibition is 52% (active). Consider `O=C1NC(=Nc2ccc(O)cc2)S/C1=C\c1ccc([N+](=O)[O-])cc1`, for which the inhibition is 4% (inactive). Under `CCOC(=O)C1=C(C)N=c2s/c(=C\c3ccc(-c4ccc(Br)cc4[N+](=O)[O-])o3)c(=O)n2C1c1ccccc1` (stereo not given) stands 48% (inactive); under `CCc1ccc(NC(=O)C(=O)NCCc2ccc(F)cc2)cc1`, 12% (inactive).

As to `COc1ccc(/C=C2/SC(=O)N(CNc3ccc(Br)cc3C)C2=O)cc1`, the inhibition was 7% (inactive). As to `N#C/C(=C\c1ccccc1OCCOc1ccc([N+](=O)[O-])cc1)C(N)=O`, the inhibition was 57% (active). As for `O=C1NC(=O)N(Cc2ccccc2)C(=O)/C1=C/c1ccc(-c2cccc([N+](=O)[O-])c2)o1`, the figure is 38% (inactive). `CCOc1ccc2ccccc2c1/C=C(\C#N)C(=O)NCc1ccco1`: the inhibition is 24% (inactive). Regarding `COc1cc(/C=C2\SC(=S)NC2=O)cc(Cl)c1OCCOc1ccccc1Cl`, the inhibition was 26% (inactive). On to `COc1ccc(C(=O)NC(=S)Nc2ccc(-c3nc4ccccc4[nH]3)cc2)cc1[N+](=O)[O-]`, for which the inhibition is 60% (active). `O=C(Nc1ccc(Cl)cc1)c1ccccc1C(=O)c1ccc(Cl)cc1`: the inhibition is 18% (inactive).
